Here are results for 40 compounds from PubChem BioAssay (Tox21).

Results filed as inconclusive are left out. A call without a number means that no potency is given here. Activity calls are given as the source filed them. Calls follow the shape of the full dose curve.
Potency is read from the fitted curve at half-maximal effect.

The test in a line: qHTS assay to identify small molecule agonists of the NFkB signaling pathway - cell viability counter screen (AID 1159515). Also: nearly all actives have a fitted effect of over 55% in size. The following applies: NFkB-bla ME-180 viability, CellTiter-Glo luminescence, 5 h; series mostly up to 61 µM. The source says: National Center for Advancing Translational Sciences [NCATS]
NIH Chemical Genomics Center [NCGC]
U.S. Environmental Protection Agency [EPA]
National Institutes of Environmental Health Sciences [NIEHS]
National Toxicology Program [NTP]
U.S. Food and Drug Administration [FDA]
Transcription factors and their stimulated target gene expression play pivotal roles across many cellular processes including responses to environmental stimuli. Proper regulation of associated pathways is critical to maintain cell health and function. Constitutive activation of transcription factor pathways has been implicated in tumors as it may block cellular functions such as apoptosis and lead to invasion and metastasis. One important transcription factor that stimulates gene expression in response to cytokines, UV radiation, and other stimuli is nuclear factor-kappa B (NFkB). To measure activation of the NFkB pathway, the CellSensor NFkB-bla ME-180 cell line (Life Technologies, Carlsbad, CA) that stably expresses beta-lactamase reporter gene under the regulation of a NF-kB response element was used. This assay allows measurement of the NFkB pathway activity induced by compounds in a ME-180 cell line. This system quantitates NF-kB activity using a FRET-based assay system where beta-lactamase expression disrupts FRET, allowing for fluorescent measurement of activity. This cell line has been used to screen the Tox21 10K compound library and to identify compounds that induce the NFkB pathway activity. The cytotoxicity of the Tox21 compound library against the NFkB-bla ME-180 cell line was tested in parallel by measuring cell viability using the CellTiter-Glo assay in the same wells.
Tox21 Assay Protocol Summary:
NFkB-bla ME-180 cells were dispensed at 2,000 cells/6 uL of assay medium per well into black wall/clear-bottom 1536-well plates using a Multidrop Combi (ThermoFisher Scientific, Waltham, MA) dispenser. After the assay plates were incubated at 37 C and 5% CO2 for an overnight, 23 nL of compounds dissolved in DMSO, positive controls or DMSO only was transferred to the assay plate by a Pintool station (Kalypsys, San Diego, CA). The assay plates were incubated at 37 C and 5% CO2 for 5 hr. One uL of LiveBLAzer B/G FRET substrate (Life Technologies) was added using a Flying Reagent Dispenser (Aurora Discovery, San Diego, CA) and the plates were incubated at room temperature for 1.5 hr. Fluorescence intensity (405 nm excitation, 460 nm and 530 nm emissions) was measured using an Envision plate reader (PerkinElmer, Shelton, CT). For cytotoxicity, 3 ul/well of CellTiter-Glo reagent was added into the assay plates using an FRD. After 30 min incubation at room temperature, the luminescence intensity was measured using a ViewLux plate reader (PerkinElmer).
In general terms: In qHTS, concentration-response curves come from the screen itself.
For `CCCCCCCC(=O)OCCCCCC`, the Potency result is “inactive”.

`COc1cc(S(=O)(=O)Nc2ccccc2)c(OC)cc1N`: the Potency result is “inactive”.

Consider `COc1ccc(/C=C/C(=O)c2ccc(OC)cc2OC)cc1`, for which the Potency entry is “inactive”.

Regarding `CNC1CCCN(c2c(F)cc3c(=O)c(C(=O)O)cn(C4CC4)c3c2OC)C1` (stereo not given), the Potency result is “inactive”.

Take `COc1ccc2nc(S(=O)Cc3ncc(C)c(OC)c3C)[nH]c2c1` (stereo not given): the Potency entry was “inactive”.

For the compound `COc1cc(NC(C)CCCN)c2ncccc2c1` (stereo not given), the Potency entry was “inactive”.

With `CCNc1nc(N)nc(Cl)n1`, the Potency entry was “inactive”.

For the compound `Nc1ccc(NC(=O)c2ccc(N)cc2)cc1`, the Potency entry was “inactive”.

Regarding `CC(C)(C)S`, the Potency entry was “inactive”.

As to `CN1CCCN(C(c2ccccc2)c2ccc(Cl)cc2)CC1` (stereo not given), the Potency is 12 µM (active).

`CC[C@@H](CO)NCCN[C@@H](CC)CO`: the Potency result is “inactive”.

As to `CCCc1nc2c(C)cc(-c3nc4ccccc4n3C)cc2n1Cc1ccc(-c2ccccc2C(=O)O)cc1`, the Potency entry was “inactive”.

On to `CCN(Cc1cccc(S(=O)(=O)O)c1)c1ccc(C(=C2C=CC(=[N+](CC)Cc3cccc(S(=O)(=O)O)c3)C=C2)c2ccc(O)cc2S(=O)(=O)[O-])cc1`, for which the Potency was 26.5 µM (active).

On to `CNc1c2c(nn1C)CCCC2`, for which the Potency result is “inactive”.

Regarding `COc1ccc(C)cc1`, the Potency result was “inactive”.

Consider `CC(O)Cn1cnc2c1c(=O)n(C)c(=O)n2C` (stereo not given), for which the Potency entry was “inactive”.

With `CCN(CC)CC(=O)Nc1c(C)cccc1C(=O)OC`, the Potency result is “inactive”.

Take `CC(C)CC(O)CC(C)C`: the Potency result is “inactive”.

With `COC(=O)c1sccc1S(N)(=O)=O`, the Potency entry is “inactive”.

`CNS(=O)(=O)c1cc(C(=O)N2CCC(CCN3C4CCC3CC(n3c(C)nc5ccccc53)C4)(c3cccc(F)c3)CC2)c(Cl)cc1F` (stereo not given): the Potency was 38.9 µM (active).

For the compound `CCN(Cc1cccc(S(=O)(=O)O)c1)c1ccc(C(=C2C=CC(=[N+](CC)Cc3cccc(S(=O)(=O)O)c3)C=C2)c2ccccc2S(=O)(=O)[O-])cc1`, the Potency was 34.8 µM (active).

For the compound `NC(=O)CCCCC(N)=O`, the Potency entry is “inactive”.

Regarding `Cc1cc(CCC(=O)OCCOCCOCCOC(=O)CCc2cc(C)c(O)c(C(C)(C)C)c2)cc(C(C)(C)C)c1O`, the Potency result is “inactive”.

Regarding `Nc1ccc(N=Nc2ccc(N)cc2)cc1`, the Potency entry is “inactive”.

For `O=c1[nH]c2cc(C(F)(F)F)c(N3CCOCC3)cc2n(CP(=O)(O)O)c1=O`, the Potency entry is “inactive”.

For `O=C(O)CN1C(=O)c2cccc3cccc(c23)C1=O`, the Potency result was “inactive”.

For `CCN(CC)C(=O)/C(C#N)=C/c1cc(O)c(O)c([N+](=O)[O-])c1`, the Potency entry is “inactive”.

Regarding `O=C1NC(=O)c2cccc3cccc1c23`, the Potency entry was “inactive”.

Consider `Cc1cccc2sc(N)nc12`, for which the Potency entry was “inactive”.

For the compound `c1ccc(CCCc2ccncc2)cc1`, the Potency result is “inactive”.

Consider `CN(C)CC/C=C1\c2ccccc2Sc2ccc(Cl)cc21`, for which the Potency result is “inactive”.

As for `COc1ccc(-n2nc(C(F)F)cc2-c2ccc(S(C)=O)cc2)cc1` (stereo not given), the Potency result is “inactive”.

With `O=C(c1ccccc1)c1ccc(O)cc1`, the Potency result was “inactive”.

For the compound `Cc1cn([C@H]2C[C@H](F)[C@@H](CO)O2)c(=O)[nH]c1=O`, the Potency entry is “inactive”.

As for `CC1CCC(C(C)CS)CC1S` (stereo not given), the Potency result is “inactive”.

For the compound `CC(C)C(=O)OCCOc1ccccc1`, the Potency entry was “inactive”.

Turning to `O=C(O)c1cc(Cl)cc(Cl)c1O`, the Potency entry was “inactive”.

For `COC(=O)CC(C(C)=O)C(=O)OC` (stereo not given), the Potency result is “inactive”.

Take `Nc1ccn([C@H]2CS[C@@H](CO)O2)c(=O)n1`: the Potency result was “inactive”.

On to `FC(F)(F)C(F)(F)C(F)(F)C(F)(F)CCI`, for which the Potency entry was “inactive”.
